Results published in publication PMC7862700, “An all-to-all approach to the identification of sequence-specific readers for epigenetic DNA modifications on cytosine”.

Key:
Assay in all cases: DAPPL (digital affinity profiling via proximity ligation, sequencing); 10 mM Tris-HCl pH 7.5, 50 mM NaCl, 1 mM DTT, 4% glycerol, room temperature, 30 min; GST-TFs on glutathione beads, 16-mer random dsDNA library, 0.1% formaldehyde crosslink after washing; high values mean tight binding
[1] = biological target: T1, FEV (Homo sapiens, UniProt Q99581 1-238); conditions: protein: recombinant; tags: N-terminal GST; dsDNA, one strand shown
T1 sequence: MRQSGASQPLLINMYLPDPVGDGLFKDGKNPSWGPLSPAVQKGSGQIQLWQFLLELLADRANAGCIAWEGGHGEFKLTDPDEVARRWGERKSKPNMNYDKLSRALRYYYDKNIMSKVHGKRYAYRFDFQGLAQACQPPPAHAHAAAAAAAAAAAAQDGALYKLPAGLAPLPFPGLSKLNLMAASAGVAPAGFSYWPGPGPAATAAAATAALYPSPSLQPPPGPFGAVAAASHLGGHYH
Outline: (§1)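 Sequencing on an Illumina NextSeq500 followed washing, crosslinking with 0.1% formaldehyde, proximity ligation (BsaI/T4 ligase, 1 h, 37 °C) and PCR amplification of pools that had been incubated for 30 min at room temperature with 200 nmole of a random double-stranded 16-mer DNA library in Tris/NaCl/DTT/glycerol buffer. Each pool held DNA-barcoded human transcription factors, expressed in yeast as GST fusions and captured on glutathione beads, plus a tag-only sample. Binding signal is a hexamer's read frequency for a factor divided by its frequency in the tag-only sample.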

[2] = biological target: ETV5 (Homo sapiens, UniProt P41161 1-510); conditions: protein: recombinant; tags: N-terminal GST; dsDNA, one strand shown
ETV5, sequence (P41161 whole entry): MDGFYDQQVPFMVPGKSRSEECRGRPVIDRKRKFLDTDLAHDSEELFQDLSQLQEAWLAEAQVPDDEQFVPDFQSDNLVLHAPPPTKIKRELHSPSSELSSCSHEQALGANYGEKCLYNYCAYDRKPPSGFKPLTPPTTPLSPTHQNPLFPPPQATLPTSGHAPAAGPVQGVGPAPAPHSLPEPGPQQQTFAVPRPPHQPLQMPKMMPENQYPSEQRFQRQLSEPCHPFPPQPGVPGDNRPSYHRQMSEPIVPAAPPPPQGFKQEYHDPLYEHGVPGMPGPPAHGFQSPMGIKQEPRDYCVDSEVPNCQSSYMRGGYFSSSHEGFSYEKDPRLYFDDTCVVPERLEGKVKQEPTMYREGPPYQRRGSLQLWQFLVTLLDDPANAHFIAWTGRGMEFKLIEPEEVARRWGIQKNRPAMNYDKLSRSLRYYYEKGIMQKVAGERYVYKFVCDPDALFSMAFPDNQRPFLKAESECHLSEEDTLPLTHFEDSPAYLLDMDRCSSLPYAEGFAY
Outline: as §1

[3] = biological target: HSF1 (Homo sapiens, UniProt Q00613 1-529); conditions: protein: recombinant; tags: N-terminal GST; chain copies: 3; dsDNA, one strand shown
HSF1, sequence (Q00613 whole entry): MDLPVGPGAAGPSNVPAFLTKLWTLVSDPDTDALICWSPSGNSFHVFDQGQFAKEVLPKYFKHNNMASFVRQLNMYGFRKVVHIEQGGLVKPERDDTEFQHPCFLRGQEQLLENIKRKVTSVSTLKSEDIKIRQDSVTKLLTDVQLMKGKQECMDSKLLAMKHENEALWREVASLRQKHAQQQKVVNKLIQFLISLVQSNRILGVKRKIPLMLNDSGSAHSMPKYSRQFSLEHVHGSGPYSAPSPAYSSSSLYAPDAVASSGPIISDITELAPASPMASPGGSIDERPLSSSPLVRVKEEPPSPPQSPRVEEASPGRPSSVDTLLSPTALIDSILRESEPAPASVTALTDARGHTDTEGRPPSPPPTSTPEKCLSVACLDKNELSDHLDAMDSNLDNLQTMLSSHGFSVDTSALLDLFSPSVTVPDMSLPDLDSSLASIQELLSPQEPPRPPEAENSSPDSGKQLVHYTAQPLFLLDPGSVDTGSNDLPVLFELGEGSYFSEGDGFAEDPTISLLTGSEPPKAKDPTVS
Outline: as §1

[4] = biological target: T2, SPIC (Homo sapiens, UniProt Q8N5J4 1-248); conditions: protein: recombinant; tags: N-terminal GST; dsDNA, one strand shown
T2 sequence: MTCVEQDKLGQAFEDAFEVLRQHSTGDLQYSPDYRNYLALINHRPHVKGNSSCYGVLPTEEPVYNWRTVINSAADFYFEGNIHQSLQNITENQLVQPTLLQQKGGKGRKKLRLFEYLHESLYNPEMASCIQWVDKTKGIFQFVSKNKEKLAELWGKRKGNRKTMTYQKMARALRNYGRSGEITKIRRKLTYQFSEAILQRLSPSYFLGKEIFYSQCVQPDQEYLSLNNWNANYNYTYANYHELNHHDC
Outline: as §1

[5] = biological target: ELF4 (Homo sapiens, UniProt Q99607 1-663); conditions: protein: recombinant; tags: N-terminal GST; dsDNA, one strand shown
ELF4, sequence (Q99607 whole entry): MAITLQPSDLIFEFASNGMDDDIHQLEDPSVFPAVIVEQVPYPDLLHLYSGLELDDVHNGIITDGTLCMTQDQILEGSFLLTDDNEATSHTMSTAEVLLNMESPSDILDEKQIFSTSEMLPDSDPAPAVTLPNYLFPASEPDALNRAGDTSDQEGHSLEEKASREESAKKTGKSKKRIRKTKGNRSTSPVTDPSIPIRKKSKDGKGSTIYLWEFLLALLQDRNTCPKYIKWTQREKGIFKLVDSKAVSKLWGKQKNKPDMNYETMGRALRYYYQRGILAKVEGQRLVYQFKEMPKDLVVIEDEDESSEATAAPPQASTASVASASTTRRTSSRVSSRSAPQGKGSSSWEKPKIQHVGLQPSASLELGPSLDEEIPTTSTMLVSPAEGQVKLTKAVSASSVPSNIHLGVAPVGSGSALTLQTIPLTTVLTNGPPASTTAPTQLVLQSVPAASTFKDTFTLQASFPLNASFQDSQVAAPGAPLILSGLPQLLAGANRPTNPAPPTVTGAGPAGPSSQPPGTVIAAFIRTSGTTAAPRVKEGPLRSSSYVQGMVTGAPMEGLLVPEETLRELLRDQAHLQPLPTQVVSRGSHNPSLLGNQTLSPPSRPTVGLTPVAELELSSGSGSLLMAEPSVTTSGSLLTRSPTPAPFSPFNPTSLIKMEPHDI
Outline: as §1

[6] = biological target: T3, ELK4 (Homo sapiens, UniProt P28324-2 1-405); conditions: protein: recombinant; tags: N-terminal GST; dsDNA, one strand shown
T3 sequence: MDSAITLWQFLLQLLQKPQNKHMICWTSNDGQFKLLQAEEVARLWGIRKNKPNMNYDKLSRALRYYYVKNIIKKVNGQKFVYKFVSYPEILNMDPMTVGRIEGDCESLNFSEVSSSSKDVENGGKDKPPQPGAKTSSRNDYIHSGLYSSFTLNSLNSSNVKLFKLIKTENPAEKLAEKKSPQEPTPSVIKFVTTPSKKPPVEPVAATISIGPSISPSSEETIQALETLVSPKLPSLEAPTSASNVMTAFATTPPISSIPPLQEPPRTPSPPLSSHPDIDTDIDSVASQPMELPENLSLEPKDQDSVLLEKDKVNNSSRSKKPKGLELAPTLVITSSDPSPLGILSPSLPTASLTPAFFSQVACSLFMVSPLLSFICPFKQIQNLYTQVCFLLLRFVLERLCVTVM
Outline: as §1

[7] = biological target: T4, ETV2 (Homo sapiens, UniProt O00321 1-342); conditions: protein: recombinant; tags: N-terminal GST; dsDNA, one strand shown
T4 sequence: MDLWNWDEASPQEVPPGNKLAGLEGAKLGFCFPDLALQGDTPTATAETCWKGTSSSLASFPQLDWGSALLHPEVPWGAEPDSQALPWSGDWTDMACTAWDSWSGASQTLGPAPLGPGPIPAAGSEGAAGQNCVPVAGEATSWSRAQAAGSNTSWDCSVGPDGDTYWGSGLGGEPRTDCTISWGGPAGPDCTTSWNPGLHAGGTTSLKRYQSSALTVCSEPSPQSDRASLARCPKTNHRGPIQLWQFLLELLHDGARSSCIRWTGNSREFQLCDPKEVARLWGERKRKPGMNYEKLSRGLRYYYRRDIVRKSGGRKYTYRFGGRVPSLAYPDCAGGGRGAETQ
Outline: as §1

[8] = biological target: T5, ELF3 (Homo sapiens, UniProt P78545 1-371); conditions: protein: recombinant; tags: N-terminal GST; dsDNA, one strand shown
T5 sequence: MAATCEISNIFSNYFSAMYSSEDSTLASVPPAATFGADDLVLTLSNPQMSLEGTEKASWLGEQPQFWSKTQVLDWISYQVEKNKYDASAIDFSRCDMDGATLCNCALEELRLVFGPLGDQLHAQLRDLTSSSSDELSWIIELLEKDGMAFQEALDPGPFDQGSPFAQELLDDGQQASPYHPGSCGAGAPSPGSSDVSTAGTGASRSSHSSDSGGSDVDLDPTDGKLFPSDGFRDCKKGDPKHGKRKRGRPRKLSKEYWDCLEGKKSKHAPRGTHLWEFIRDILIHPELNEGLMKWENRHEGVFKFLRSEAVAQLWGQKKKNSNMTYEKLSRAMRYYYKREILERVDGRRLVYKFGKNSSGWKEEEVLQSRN
Outline: as §1

[9] = biological target: CRX (Homo sapiens, UniProt O43186 1-299); conditions: protein: recombinant; tags: N-terminal GST; dsDNA, one strand shown
CRX, sequence (O43186 whole entry): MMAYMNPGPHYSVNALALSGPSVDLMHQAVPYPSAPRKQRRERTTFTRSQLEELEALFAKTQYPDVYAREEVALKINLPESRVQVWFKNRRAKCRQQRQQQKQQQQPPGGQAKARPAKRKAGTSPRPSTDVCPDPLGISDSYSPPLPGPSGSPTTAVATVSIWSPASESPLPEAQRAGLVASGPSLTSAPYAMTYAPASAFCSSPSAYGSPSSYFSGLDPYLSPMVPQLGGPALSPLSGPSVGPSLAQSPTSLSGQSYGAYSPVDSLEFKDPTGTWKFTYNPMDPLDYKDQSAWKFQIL
Outline: as §1

Sequence: CTAATG
- binding signal [1]: 1.16 fold enrichment (6-mer frequency, TF over GST control)
- binding signal [2]: 1.25 fold enrichment (6-mer frequency, TF over GST control)
- binding signal [3]: 1.31 fold enrichment (6-mer frequency, TF over GST control)
- binding signal [4]: 1.35 fold enrichment (6-mer frequency, TF over GST control)
- binding signal [5]: 1.36 fold enrichment (6-mer frequency, TF over GST control)
- binding signal [6]: 1.34 fold enrichment (6-mer frequency, TF over GST control)
- binding signal [7]: 1.12 fold enrichment (6-mer frequency, TF over GST control)
- binding signal [8]: 1.27 fold enrichment (6-mer frequency, TF over GST control)
- binding signal [9]: 1.6 fold enrichment (6-mer frequency, TF over GST control)
